TbREL1 primary = TbREL1 inhibition, primary screen; TbREL1 RNA ligation, FRET fluorescence; inhibition, % at 9.66 µM; actives 0.49% (n = 89,000); AID 1117264;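 active = inhibition above the mean inhibition across all screened compounds plus 3 SD, cut at about 11% in these data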
Target sequence (P86926 whole entry, looked up): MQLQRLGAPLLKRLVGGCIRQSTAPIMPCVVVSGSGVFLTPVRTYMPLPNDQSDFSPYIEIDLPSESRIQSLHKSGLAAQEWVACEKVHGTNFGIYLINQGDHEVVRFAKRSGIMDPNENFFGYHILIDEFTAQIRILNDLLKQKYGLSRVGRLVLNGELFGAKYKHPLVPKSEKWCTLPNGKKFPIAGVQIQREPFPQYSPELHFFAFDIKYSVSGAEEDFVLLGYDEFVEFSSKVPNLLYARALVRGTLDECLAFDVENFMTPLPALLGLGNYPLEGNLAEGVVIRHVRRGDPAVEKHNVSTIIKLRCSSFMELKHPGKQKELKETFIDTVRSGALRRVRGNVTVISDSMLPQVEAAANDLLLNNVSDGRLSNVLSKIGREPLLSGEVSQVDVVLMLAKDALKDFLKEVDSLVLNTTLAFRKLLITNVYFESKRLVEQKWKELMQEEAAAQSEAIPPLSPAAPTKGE
TbREL1 conf = TbREL1 inhibition, confirmation; actives 37% (n = 390); inhibition, % at 9.66 µM; AID 1117282; shares compounds with TbREL1 primary; TbREL1 RNA ligation, FRET fluorescence;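 active = mean inhibition across replicates above a set limit taken from the earlier primary screen, cut at about 11% in these data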
Hits are given with their value; n = inactive. Many of the other results were omitted from the sample, so hits are more common in it than they were.

SMILES	TbREL1 primary	others
CCOc1ccc(N(CC(=O)Nc2c(C)n(C)n(-c3ccccc3)c2=O)S(=O)(=O)c2ccc(C(C)(C)C)cc2)cc1	n
CO[C@H]([C@H](C)/C=C/N(C)C=O)[C@@H](C)C(=O)CC[C@H](C)[C@H](O)[C@H](C)[C@H]1OC(=O)/C=C/C(C)=C/C[C@H](O)C[C@@H]2C=CC[C@@H](C[C@H](OC)C(C)(O)[C@@H](OC)C[C@@H](OC)[C@@H]1C)O2 (stereo partly specified)	n
Cc1onc(-c2ccccc2)c1C(=O)Nc1ccc(S(=O)(=O)N2CCCCC2)cc1	n
C#CCNC(=O)C[C@H]1C(=O)N(CCCOC)C2=CCCC[C@@]21C(=O)OCC	n
CC(C)CN1C(=O)C[C@]2(C(=O)N(C)c3ccc(NS(=O)(=O)c4ccc(F)cc4)cc32)C1c1ccccc1 (stereo partly specified)	n
Cc1nn(CCC(=O)NNC(=O)Nc2ccccc2)c(C)c1[N+](=O)[O-]	n
CSc1ccccc1NC(=O)CN(C)CC(=O)Nc1ccccc1F	11.5	TbREL1 conf=n
O=C(OCc1cn(Cc2ccc(Cl)cc2)nn1)N1CCCC1	n
O=C(COc1c(Cl)cc(Cl)cc1Cl)N/N=C/c1ccc[nH]1	n
CCCCCCNC(=O)c1c(N)[nH]c(C(=O)c2ccccc2)c1-c1ccc(O)cc1	n
Cc1cc(C)n(CCC(=O)N/N=C/c2ccccc2O)n1	n
O=C(/C=C/c1ccc(Cl)cc1)NCCc1ccccc1	n
Cc1ccc(Cn2cc(/C=C/C(=O)O)c(-c3ccccc3)n2)cc1	n
CCCC(=O)N1CCC(C(=O)NC2CCCc3ccccc32)CC1 (stereo unspecified)	n
CCOC(=O)C(=O)N1CCC(C(=O)NC2CCCc3ccccc32)CC1 (stereo unspecified)	n
O=C(Nc1ccccn1)c1cc2cc([N+](=O)[O-])ccc2s1	n
COc1ccc(C(=O)CSc2nnc(-c3ccc(C(C)(C)C)cc3)n2C)cc1	n
O=C1CCc2cc(S(=O)(=O)N3CCN(Cc4cccc5c4OCO5)CC3)ccc2N1	n
O=C(NCCc1c[nH]c2ccccc12)OCc1cn(Cc2ccc(C(F)(F)F)cc2)nn1	n
Cc1ccc(-n2c(SCC(=O)C(C)(C)C)nnc2-c2cccc(C)c2)cc1	n
CC(=O)NS(=O)(=O)c1ccc(NC(=O)/C=C/c2ccco2)cc1	14.8	TbREL1 conf=12.3
Cc1cc(NC(=O)c2ccc(NS(=O)(=O)c3ccc(C)c(C)c3)cc2)no1	n
CCN(CC)c1ccc(NC(=O)c2cc3c(C)nn(-c4ccccc4)c3s2)cc1	n
C[C@H]1[C@@H](N(C)Cc2ccccc2)CC[C@@]23CCCN2C(=O)CCC[C@@H]13	n
Cc1cccc(NC(=O)Nc2ccccc2C(=O)N2CCCC2)c1	n
SMILES	TbREL1 primary	others
O=C(NC1CCCCN(Cc2ccc(Cl)cc2)C1=O)c1ccccc1 (stereo unspecified)	n
c1ccc(CCNCCCOc2cccc3ccccc23)cc1	12.3	TbREL1 conf=n
O=C(OCC#CCSc1nnc(-c2ccc3ccccc3c2)o1)c1cccs1	n
O=C(O)CCc1ccc(-c2ccccc2)n1CC(=O)O	n
CCCC1CCC2(CC1)CCC2OC(=S)Nc1ccc(Br)cc1 (stereo unspecified)	n
S=C(NCc1ccc(Cl)c(Cl)c1)NCc1ccco1	n
O=C(NC1CCCCC1)O[C@H]1CC[C@@]23CCCN2C(=O)CCC[C@H]3C1	n
CN=c1scc(C)n1/N=C/c1ccc(O)c(O)c1O	27.9	TbREL1 conf=37.9
Cc1ccc(OCCN2C(=O)C(=O)c3cc(C)ccc32)cc1	12	TbREL1 conf=n
COc1cc(N=c2ssnc2Cl)c(OC)cc1Cl	n
C#CCOCCOCCOCCNc1nc(N2CCN(C(=O)[C@H](CCCCN)n3cc([C@@H](N)CC(C)C)nn3)CC2)nc(N2CCN(C(=O)[C@H](Cc3cc4ccccc4[nH]3)n3cc([C@@H](N)CC(C)C)nn3)CC2)n1	20.1	TbREL1 conf=12.9
Cc1nnc(N=c2ssnc2Cl)o1	13.4	TbREL1 conf=19.5
COCCN=c1scc(-c2ccco2)n1/N=C/c1ccc(O)c(O)c1O	n
CCCC1CCC2(CCCN2CCOC(=S)Nc2ccccc2OC)CC1 (stereo unspecified)	n
Cc1ccc(-n2c(SCC(=O)Nc3ccc4cn[nH]c4c3)nnc2-c2ccccc2)cc1	n
CCCCNCc1cc(Br)c(OCC(=O)NCc2ccccc2)c(OC)c1	n
Nn1c(SCc2ccc(Br)cc2)nnc1-c1n[nH]c2c1CCC2	n
S=C(NCc1ccccc1)NCc1ccco1	n
O=C(CCC1CCCCC1)NCCN1C2=NC[C@H](Cc3ccc(O)cc3)N2C[C@H]1Cc1ccc(O)cc1	n
Cc1ccc(OCCn2c(=O)sc3ccccc32)cc1	n
Oc1ccc(C[C@@H]2CNCCN2CCc2cccc3ccccc23)cc1	n
CC(=O)N1CCc2cc(S(=O)(=O)NC3CCN(C(=O)CCl)CC3)ccc21	n
O=C(O)CCc1ccc(-c2ccc(F)cc2)n1CCC(=O)O	34	TbREL1 conf=n
O=C(CCc1ccccc1-c1ccccc1CCNC(=O)c1c(F)cccc1F)NCc1ccccc1	n
O=C(CSc1nnc(COc2ccccc2)n1-c1ccc(Cl)cc1)Nc1ccccc1-c1ccccc1	n
SMILES	TbREL1 primary	others
CCOC(=O)[C@@H](NC(=O)[C@@H]1CC=C[C@@H]2CCN(Cc3ccc(Cl)cc3)C(=O)[C@@H]21)C(C)C	n
COc1nc(OC)nc(N2CCC(C(=O)N(C)Cc3ccccc3F)CC2)n1	n
Cc1onc(-c2ccccc2)c1C(=O)N(C)CCc1ccccn1	n
CSc1ccccc1NC(=O)CN(C)CC(=O)Nc1c(F)cccc1F	16.1	TbREL1 conf=n
CC(C)=CCC/C(C)=C/C[C@]12C[C@H](C(=O)O)N(C(=O)OC(C)(C)C)[C@@H]1N(C(=O)OC(C)(C)C)c1ccccc12	n
Oc1c(Cl)cc(CN2CCOCC2)c2cccnc12	n
CC1=C(C(=O)N(C(C)C)C(C)C)CC(CC(=O)NCCCN(C)C)C(=O)N1Cc1ccc(C(C)(C)C)cc1 (stereo unspecified)	17	TbREL1 conf=n
CN(CC(=O)Nc1cccc(F)c1)CC(=O)Nc1cccc2ccccc12	n
CCC[C@H]1[C@@H](NC(=O)/C=C/c2ccccc2)CC[C@@]23CCCN2C(=O)CCC[C@@H]13	n
COc1cc(NC(=O)c2ccccc2)c(C)cc1NC(=O)CSc1nnc(COc2ccccc2)n1Cc1ccco1	n
Cc1cc(C)n(CCC(=O)N/N=C/c2ccc(O)cc2O)n1	12.0	TbREL1 conf=n
O[C@@H](Cc1ccccc1)[C@@H](/C=C/c1ccccc1)NCCc1ccccc1	11	TbREL1 conf=n
c1ccc2c(C[C@@H]3CNCCN3CCCCC3CCCCC3)cccc2c1	14	TbREL1 conf=n
COc1cccc(OCCNCc2ccccc2)c1	n
Cc1cc(Cl)c(OCCN2C(=O)NC(C)(C)C2=O)c(Br)c1	n
CCCC1CCC2(CC1)CCC2OC(=S)Nc1ccc(Cl)cc1 (stereo unspecified)	n
CCCCc1ccc2nc(NC(=O)c3ccc(Br)o3)sc2c1	n
O=C(O)c1ccc(S(=O)(=O)c2ccc3c(c2)C(=O)N(NC(=O)c2ccc(O)cc2)C3=O)cc1	12.0	TbREL1 conf=n
O=C(c1sc2cc([N+](=O)[O-])ccc2c1Cl)N1CCCCC1	n
COc1cc([N+](=O)[O-])cc(/C=N/NC(=O)Cn2nc(C)cc2C)c1O	17	TbREL1 conf=n
CCCC1CCC2(CC1)CCC2OC(=O)Nc1cccc(Cl)c1 (stereo unspecified)	n
Cc1ccccc1CN1CCCCC(NC(=O)c2ccc(COc3ccccc3)cc2)C1=O (stereo unspecified)	n
C=CCNC(=O)CN(C(=O)c1ccncn1)c1cccc(Br)c1	n
C#CCOCCOCCOCCNc1nc(N2CCOCC2)nc(N2CCN(C(=O)[C@H](CCC(=O)O)n3cc(C(N)CO)nn3)CC2)n1 (stereo partly specified)	15.7	TbREL1 conf=n
COC(=O)[C@@H](N[C@H](/C=C/c1ccccc1)[C@@H](O)Cc1ccccc1)c1ccccc1	n
